# Measured potencies and affinities stand elsewhere.
# What was measured:
# Klebsiella pneumoniae = conditions: Concentration 32 ug.mL-1;; ASSAY_TEST Inhibition of Bacterial Growth; detection method Absorption (OD600); MEDIA CAMHB; plate type 384well; NBS; CORNING #3640; time 18 hr
# Candida albicans = conditions: Concentration 32 ug.mL-1; ASSAY_TEST Inhibition of Fungal Growth; detection method Absorption (OD530)
# Cryptococcus neoformans = conditions: Concentration 32 ug.mL-1; ASSAY_TEST Inhibition of Fungal Growth; detection method Resazurin; Absorption (OD600-OD570); plate type 384well; NBS; CORNING #3640
structure (smiles),measurement,setting,value
O=C(CSc1nnc2c(=O)n(Cc3ccc(F)cc3)ccn12)NC1CCCC1,Inhibition,Klebsiella pneumoniae,8.75%
same,Inhibition,Candida albicans,5.19%
same,Inhibition,Cryptococcus neoformans,-22.84%
CCC(C)NC(=O)Cn1nc2n(Cc3ccco3)c(=O)c3sccc3n2c1=O (stereo not drawn),Inhibition,Klebsiella pneumoniae,10.15%
same,Inhibition,Candida albicans,-0.07%
same,Inhibition,Cryptococcus neoformans,-9.56%
COc1ccccc1-n1ccn2c(SCC#N)nnc2c1=O,Inhibition,Klebsiella pneumoniae,22.72%
same,Inhibition,Candida albicans,4.95%
same,Inhibition,Cryptococcus neoformans,-18.74%
O=C(Cn1nc2c(N3CCOCC3)nccn2c1=O)NCc1ccccc1Cl,Inhibition,Klebsiella pneumoniae,10.56%
same,Inhibition,Candida albicans,3.88%
same,Inhibition,Cryptococcus neoformans,-5.18%
Cc1nnc2ccc(S(=O)(=O)N(Cc3ccc(F)cc3)c3cc(F)cc(F)c3)cn12,Inhibition,Klebsiella pneumoniae,9.19%
same,Inhibition,Candida albicans,0.51%
same,Inhibition,Cryptococcus neoformans,-14.68%
O=C(Cn1nc2c(Oc3ccccc3)nccn2c1=O)Nc1ccc2c(c1)OCO2,Inhibition,Klebsiella pneumoniae,4.55%
same,Inhibition,Candida albicans,2.95%
same,Inhibition,Cryptococcus neoformans,-10%
O=C(Cn1nc2c(SCc3ccccc3)nccn2c1=O)NC1CCCC1,Inhibition,Klebsiella pneumoniae,3.94%
same,Inhibition,Candida albicans,1.33%
same,Inhibition,Cryptococcus neoformans,-3.97%
COc1cccc(-n2ccn3c(SCC(=O)Nc4ccc(Cl)cc4)nnc3c2=O)c1,Inhibition,Klebsiella pneumoniae,5.48%
same,Inhibition,Candida albicans,2.88%
same,Inhibition,Cryptococcus neoformans,-10.21%
Cc1ccc(CN(c2ccc3c(c2)OCO3)S(=O)(=O)c2ccc3nnc(C)n3c2)cc1,Inhibition,Klebsiella pneumoniae,2.15%
same,Inhibition,Candida albicans,2.45%
same,Inhibition,Cryptococcus neoformans,-2.21%
Cc1cc(C)c(NC(=O)Cn2nc3ccc(SC(C)(C)C)nn3c2=O)c(C)c1,Inhibition,Klebsiella pneumoniae,14.36%
same,Inhibition,Candida albicans,2.38%
same,Inhibition,Cryptococcus neoformans,-25.26%
O=C(Cn1nc2c(SC3CCCCC3)nccn2c1=O)Nc1ccccc1F,Inhibition,Klebsiella pneumoniae,4.58%
same,Inhibition,Candida albicans,0.33%
same,Inhibition,Cryptococcus neoformans,-26.33%
CCc1nnc2c(SCC(=O)Nc3cc(Cl)ccc3OC)nc3ccccc3n12,Inhibition,Klebsiella pneumoniae,11.61%
same,Inhibition,Candida albicans,1.63%
same,Inhibition,Cryptococcus neoformans,-7.04%
O=S(=O)(c1cccn2cnnc12)N(Cc1ccccc1F)c1ccc(F)c(F)c1,Inhibition,Klebsiella pneumoniae,13.33%
same,Inhibition,Candida albicans,5.39%
same,Inhibition,Cryptococcus neoformans,-3.16%
COc1ccc(N(Cc2ccccc2F)S(=O)(=O)c2ccc3nnc(C)n3c2)cc1,Inhibition,Klebsiella pneumoniae,4.15%
same,Inhibition,Candida albicans,-0.01%
same,Inhibition,Cryptococcus neoformans,-2.71%
CCCc1nnc2c(=O)n(CC(=O)Nc3ccc(Br)cc3)c3ccccc3n12,Inhibition,Klebsiella pneumoniae,14.09%
same,Inhibition,Candida albicans,0.11%
same,Inhibition,Cryptococcus neoformans,-25.88%
Cc1ccc(-c2ccc3nnc(CCC(=O)NCc4cccc(Br)c4)n3n2)cc1,Inhibition,Klebsiella pneumoniae,20.54%
same,Inhibition,Candida albicans,1.13%
same,Inhibition,Cryptococcus neoformans,-54.18%
COc1ccc(NC(=O)Cn2nc3c4cc(-c5ccc(F)cc5)nn4ccn3c2=O)c(OC)c1,Inhibition,Klebsiella pneumoniae,14.79%
same,Inhibition,Candida albicans,2.08%
same,Inhibition,Cryptococcus neoformans,-15.48%
CCCNC(=O)Cn1nc2n(Cc3ccco3)c(=O)c3sccc3n2c1=O,Inhibition,Klebsiella pneumoniae,8.71%
same,Inhibition,Candida albicans,5.01%
same,Inhibition,Cryptococcus neoformans,-16.3%
COC(=O)c1cccc(NC(=O)Cn2nc3c(SCc4ccc(Cl)cc4)nccn3c2=O)c1,Inhibition,Klebsiella pneumoniae,6.22%
same,Inhibition,Candida albicans,27.78%
same,Inhibition,Cryptococcus neoformans,-15.7%
Cc1ccc(Oc2nccn3c(=O)n(CC(=O)Nc4ccc(C)cc4Br)nc23)cc1,Inhibition,Klebsiella pneumoniae,1.71%
same,Inhibition,Candida albicans,0.3%
same,Inhibition,Cryptococcus neoformans,-4.1%
O=C(Cn1nc2c(SC3CCCCC3)nccn2c1=O)Nc1ccc(Br)cc1,Inhibition,Klebsiella pneumoniae,6.54%
same,Inhibition,Candida albicans,6.38%
same,Inhibition,Cryptococcus neoformans,-23.31%

# Reference: ChEMBL document CHEMBL4513146, “CO-ADD screening of Karazin Kharkiv National University (Ukraine) compounds”
